High-throughput results from PubChem BioAssay.
Vif-A3G inh = blocks the Vif interaction with human APOBEC3G; Q9HC16; HeLa A3G-eYFP + Vif (tagged APOBEC3G with the HIV-1 protein that degrades it), YFP fluorescence, overnight; Potency, µM (top dose mostly 46.1 µM), for the others: top-dose activity, negative = active, actives largely listed as inhibitors; actives 0.076% (n = 410,000); AID 602310; further: potency means the concentration at half of the fitted maximal effect; on the % scale 0 is the no-effect control and ±100 the full control effect; nearly all actives have a fitted effect of over 60% in size
Target sequence (Q9HC16 whole entry, looked up): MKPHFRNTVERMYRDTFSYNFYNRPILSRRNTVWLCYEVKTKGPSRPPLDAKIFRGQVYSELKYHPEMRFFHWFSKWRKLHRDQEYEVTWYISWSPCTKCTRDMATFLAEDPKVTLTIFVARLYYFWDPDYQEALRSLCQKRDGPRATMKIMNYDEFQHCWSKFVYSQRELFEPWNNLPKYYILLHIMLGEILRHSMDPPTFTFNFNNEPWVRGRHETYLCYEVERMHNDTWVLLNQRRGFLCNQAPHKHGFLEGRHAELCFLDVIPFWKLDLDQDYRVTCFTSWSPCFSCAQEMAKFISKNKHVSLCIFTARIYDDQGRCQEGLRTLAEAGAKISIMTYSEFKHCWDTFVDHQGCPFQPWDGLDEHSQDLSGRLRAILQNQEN
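Read-out is eYFP fluorescence (Ex 488/Em 500-530) from Vif-expressing HeLa A3G-eYFP cells; more signal means A3G escaped Vif-mediated degradation. Cells plated overnight, compound pinned in, incubated overnight at 37 deg C.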
PINK1 modulator = changes PINK1 expression. PINK1 immunofluorescence, high-content cytometry, 24 h. Potency, µM (highest dose often 76.6 µM), for inactives: at the highest dose activation (PINK1 increase), hits mostly activators. actives 0.2% (n = 410,000). AID 624263; active means well fitted activation curve with a large enough effect; inconclusive means small, poorly fitted or top-dose-only effect; cell line not stated here; further: potency means the concentration at half of the fitted maximal effect; % of control where 0% means no effect; nearly all actives have a fitted effect of over 65% in size
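A stable cell line was treated with compounds at 5 concentrations for 24 hours, with CCCP as control. PINK1 levels and mitochondrial localization were measured by immunofluorescence with mitochondrial, cell and nuclear markers after fixation, read by laser-scanning cytometry.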
pAkt inh = inhibitors of Akt phosphorylation | AID 651550 | activity change, % for hits at 50 µM | Neuro2A IGF-stimulated pAkt S473 HTRF, 20 min; active compounds read low | actives 0.32% (n = 360,000); in the data active means activity change below about -80%; inconclusive means mostly about -51% to -80%; further: on the % scale 0 is the no-effect control and ±100 the full control effect
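Single-point screen (50 µM final compound) in Neuro2A cells stimulated 20 min with 6 nM IGF at 37 deg C. After lysis, Ser473-phosphorylated Akt read by HTRF (ex 330 nm, em 615/665 nm) as the 665/615 ratio.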
GRP78 ERSR act = inducers of ER stress response in human glioma cells; Potency, µM, without a hit: top-dose activation, actives largely listed as activators; AID 602332; actives 0.02% (n = 420,000); U87-MG GRP78 promoter luciferase reporter, 16 h; further: potency means the concentration at half of the fitted maximal effect; series mostly up to about 76 µM; % of control where 0% means no effect; nearly all actives have a fitted effect of over 35% in size
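ERSR induction read as luciferase luminescence (Bright-Glo, 10 min at room temperature) in stably transfected human U87-MG glioma cells exposed to compounds for 16 h, using GRP78 as sensor.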
Vif-A3F inh = inhibitors of Vif-A3F interaction. Potency, µM (top dose mostly 46.1 µM), inactives show at the top dose activity, negative = active. AID 602313. HeLa A3F-eYFP + Vif (tagged APOBEC3F with the HIV-1 protein that degrades it), YFP fluorescence increase. actives 0.2% (n = 390,000); further: potency means the concentration at half of the fitted maximal effect; % of control where 0% means no effect; nearly all actives have a fitted effect of over 65% in size
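HeLa cells stably expressing Vif plus C-terminally eYFP-tagged A3F were seeded, incubated overnight at 37 deg C, dosed with compound, incubated overnight again at 37 deg C. Yellow fluorescence (Ex 488/Em 500-530) reported blocked Vif-mediated A3F-eYFP degradation.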
LDHA block = inhibitors of human lactate dehydrogenase A; activity change, % (values are at about 110 or 230 µM); actives 0.15% (n = 480,000); P00338; AID 1347041; purified LDHA, NADH/diaphorase-resazurin fluorescence; active compounds read low; in the data active means activity change below about -30%; inconclusive means mostly about -25% to -30%;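 further: plate controls were DMSO wells for no effect and wells without enzyme for full effect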
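LDH5 2 nM; NADH 0.06 mM, pyruvate 0.2 mM; 200 mM Tris pH 7.4, EDTA, Tween-20; 5 min RT. Detection: diaphorase 0.133 mg/mL + resazurin 37 µM, fluorescence ex540/em590 at 0 and 20 min; normalized to enzyme-free and DMSO wells.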
Active calls of the source: *; i = inactive; ? = inconclusive; · = not tested or not shown; [ ] = remark or other dose. Rows were chosen to be rich in hits. Some 0.74% of all compounds tested hit in one or more screens of this group. Unless noted, the call rests on the fitted dose curve; in most records, active means well fitted curve in the direction sought with a large enough effect; inconclusive means small, poorly fitted or top-dose-only effect, or another doubt; inactive means no such curve, though single readings can be large; an effect the other way counts as inactive or inconclusive.

SMILES	Vif-A3G inh	PINK1 modulator	pAkt inh	GRP78 ERSR act	Vif-A3F inh	LDHA block
O=C(Oc1ccnc2cc(Cl)ccc12)N1CCCCCC1	-1%	-2%	-96%*	-4%	-6%	-3
CC1CCC(N(C)C(=O)CCc2c[nH]c3ccccc23)CC1 (stereo not drawn)	·	·	·	·	·	4
CS(=O)(=O)N1CCn2c1nc1ccccc12	1%	0%	i	-1%	-15%	-2
Cc1onc(-c2c(F)cccc2Cl)c1C(=O)Nc1nnc(C(F)(F)F)s1	-9%	16µM*	i	-3%	-10%	-4
CC1CCCN(CCOCCOc2ccc(Br)cc2Cl)C1 (stereo not drawn)	1%	-1%	i	-5%	-13%	?
Cc1ccc2c(c1)C(C)CC(C)(C)N2C(=O)CN1CCN(C)CC1 (stereo not drawn)	0%	-1%	i	-6%	11%	-40*
CCN(CC)S(=O)(=O)c1ccc(/C=C\c2onc(C)c2NC(=O)C2CC2)cc1	·	·	·	·	·	-4
CCSc1nnc(NC(=O)C(C)(C(F)(F)F)C(F)(F)F)s1	-1%	25µM*	i	-6%	-2%	-4
N#Cc1c(C(F)(F)F)cc(-c2ccccc2)nc1SCC(=O)Nc1sc2c(c1C#N)CCC2	?	13µM*	i	-5%	?	-5
Cn1c(CN2CCCC2)nc2cc(NC(=O)COc3ccccc3)ccc21	-1%	-1%	-106%*	-4%	-17%	-7
O=C(Cn1cc(C(=O)c2ccco2)c2ccccc21)NCc1ccco1	0%	-3%	-105%*	7%	4%	-5
COc1cc(C2C3=C(CCCC3=O)OC3=C2C(=O)CCC3)ccc1OCc1ccc(C(=O)O)cc1	·	·	·	·	·	3
Cc1cccc(NC(=O)/C(=C\c2ccco2)NC(=O)c2cccs2)c1	-4%	-1%	-110%*	-4%	·	1
CC1(C)Cc2ccccc2C2CC(O)C(=O)N21 (stereo not drawn)	?	·	i	-2%	25µM*	-7
CC(C)CC(NC(N)=O)C(=O)Nc1ccc2c(c1)CCC2 (stereo not drawn)	·	·	·	·	·	4
COc1cccc(/C=N/NC(=O)c2cc3c(OC)c(OC)ccc3[nH]2)c1OC	4µM*	15%	i	-3%	5%	-1
Cc1cccc2[nH]cc(C=O)c12	·	·	·	·	·	1
COc1ccc(C)cc1NC(=O)CSc1nnc(-c2ccco2)n1N	0%	-2%	i	-4%	4%	-6
CCOc1c2c(c(-c3ccc4c(c3)OCO4)c3cc(OC)c(OC)cc13)C(=O)OC2	4%	14µM*	·	-1%	·	2
Nc1ccccc1/C=C/c1ccnc2ccccc12	13µM*	1%	·	0%	·	2
COc1ccc(C(=O)C[n+]2ccc(Cl)c3ccc(Cl)cc32)cc1	4%	0%	·	-3%	·	-60*
CC(=O)/C(N=Nc1cc(C)ccc1O)=C(\C)O	?	5%	i	-1%	25µM*	18
CCCCCC/C(=C\C=N\NC(N)=O)c1ccccc1	·	·	·	·	·	0
CC(C)=CC(=O)NCCSC1CCCC1	·	·	·	·	·	-1
NC(=O)c1ccc(NC(=O)/C=C/c2ccc(Cl)c(C(F)(F)F)c2)cc1	·	·	·	·	·	-4
SMILES	Vif-A3G inh	PINK1 modulator	pAkt inh	GRP78 ERSR act	Vif-A3F inh	LDHA block
COc1ccc(CN2CCN(Cc3ccccc3F)CC2)c(OC)c1	2%	0%	i	-7%	-13%	-23
CC1CCCN(c2nc(-c3cccnc3)nc3scc(-c4ccccc4)c23)C1 (stereo not drawn)	-5%	28µM*	i	0%	-9%	4
CC(=O)Nc1c2c3c(cccc3n(C)c1=O)C(=O)c1ccccc1-2	0%	-1%	-113%*	-3%	1%	1
Cc1nc(N2CCS(=O)CC2)c2c(-c3ccccc3)csc2n1	·	·	·	·	·	-2
O=C1/C(=C/c2ccc(O)cc2)SC(=S)N1Cc1cccnc1	-2%	35µM*	i	2%	?	-9
O=C1Nc2ccccc2N(O)N1c1cc(-c2ccccc2Cl)no1	1%	-2%	-110%*	-10%	-5%	0
COc1cc(-c2nnc(SCC(=O)Oc3ccccc3)o2)cc(OC)c1OC	5%	0%	·	?	3%	-3
CS(=O)(=O)Oc1ccc2c(c1)O/C(=C\c1ccccc1)C2=O	·	·	·	·	·	7
CC(C)CC(NC(=O)C1CC1)c1cccs1 (stereo not drawn)	·	·	·	·	·	-1
COc1ccc(C2=NOC(C(=O)NCc3ccco3)C2)cc1 (stereo not drawn)	?	27%[38.3 µM]	i	-1%	-22%	-4
CCSc1nnc(NC(=O)C(CC)(C(F)(F)F)C(F)(F)F)s1	1%	?	i	-9%	4%	3
COc1cc(C#N)ccc1OCc1ccccc1	·	·	·	·	·	-6
COc1cc(/C=C2\SC(=S)N(NC(=O)c3ccc(O)c(OC)c3)C2=O)ccc1O	-19%	2%	i	3%	10µM*	-9
COc1ccc(/C=C(/C(=O)c2ccc(Cl)cc2Cl)n2cncn2)cc1	-13%	0%	i	0%	-14%	-16
O=C(OCc1ccc(F)cc1)c1ccc2c(c1)-c1ccccc1C2=O	0%	0%	i	-2%	-6%	-5
CC(C)NC(=O)c1cc(-c2ccco2)nc2ccccc12	·	·	·	·	·	-5
C[n+]1ccc(/C=C/c2ccc(Br)cc2)cc1	3%	?	i	-5%	0%	-32*
Cc1c(C(=O)Nc2ccccc2)c2ccc(C(F)(F)F)cc2n1O	-2%	45µM*	i	-7%	2%	9
Cc1oc(-c2nc(C#N)c(N(C)CCC#N)o2)cc1S(=O)(=O)N(C)C	·	·	·	·	·	12
